Here are results for seven compounds from PubChem BioAssay.

Test [1] can be described thus: liver-stage malaria parasite growth inhibition, primary screen, cell-based, HepG2, luciferase luminescence, HepG2 viability (AID 624349; in the data active means parasite load remaining mostly below about 12%, no sharp cut-off; inactive means mostly above about 10%;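 further: 100% = mean of DMSO negative control wells on the same plate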). Conditions: P. berghei liver stage in HepG2, luciferase luminescence, concentration not given here; parasite load remaining: stronger effect = lower value; viability: measured here: HepG2 viability without parasites.
The nature of test [2]: differential killing of epithelial or mesenchymal cells, primary screen, imaging, PC-3E GFP, TEM4-18 mCherry, co-culture (AID 1345086;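 active means compounds killing one labelled cell type while sparing the other, by normalised counts and ratio limits, not self-fluorescent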;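 on all read-outs here: cells exposed to compound for 72 h before imaging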;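 on red/green cell ratio (normalised): normalised mesenchymal count divided by normalised epithelial count so high means epithelial killing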). Conditions: imaging cell counts, at 1 µM; for red/green cell ratio (normalised): actives lie on both sides, counts scaled to control wells, 1 = unselective.
A short description of test [3]: sensitizers of A549 cells to miR-34 induction, primary screen, imaging, A549 dox-inducible miR-34, nuclei and caspase counts (AID 1347080). As to conditions: A549 miR-34 inducible, Hoechst nuclei count, 48 h.
The nature of test [4]: survival rescue of mitochondrial mutant cells in low glucose, primary screen, MELAS cybrids, Rieske KO mouse fibroblasts, CellTiter-Glo (AID 1508586;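 active means mean z-score across replicates of 1.96 or higher in either the MELAS or the Rieske mutant cell line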;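 further: z relative to plate mean and SD of compound and empty wells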). In general terms: Cellular ATP, detected with luciferase, serves as a proxy for viable cell number.
The target in test [5] is NAD(+) hydrolase SARM1 (Homo sapiens) (UniProt Q6SZW1). As to the kind of experiment: SARM1 TIR NADase inhibitors, cell lysate, NAD-Glo luminescence (AID 1508614;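 active means compound whose remaining NAD level is above about 45 nM, limit read from the data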). Conditions: SAM-TIR HEK293T lysate NADase, at 1 µM, stronger effect = higher value.
Chain of NAD(+) hydrolase SARM1 (Homo sapiens) (Q6SZW1 whole entry, looked up, the tested form may be a part): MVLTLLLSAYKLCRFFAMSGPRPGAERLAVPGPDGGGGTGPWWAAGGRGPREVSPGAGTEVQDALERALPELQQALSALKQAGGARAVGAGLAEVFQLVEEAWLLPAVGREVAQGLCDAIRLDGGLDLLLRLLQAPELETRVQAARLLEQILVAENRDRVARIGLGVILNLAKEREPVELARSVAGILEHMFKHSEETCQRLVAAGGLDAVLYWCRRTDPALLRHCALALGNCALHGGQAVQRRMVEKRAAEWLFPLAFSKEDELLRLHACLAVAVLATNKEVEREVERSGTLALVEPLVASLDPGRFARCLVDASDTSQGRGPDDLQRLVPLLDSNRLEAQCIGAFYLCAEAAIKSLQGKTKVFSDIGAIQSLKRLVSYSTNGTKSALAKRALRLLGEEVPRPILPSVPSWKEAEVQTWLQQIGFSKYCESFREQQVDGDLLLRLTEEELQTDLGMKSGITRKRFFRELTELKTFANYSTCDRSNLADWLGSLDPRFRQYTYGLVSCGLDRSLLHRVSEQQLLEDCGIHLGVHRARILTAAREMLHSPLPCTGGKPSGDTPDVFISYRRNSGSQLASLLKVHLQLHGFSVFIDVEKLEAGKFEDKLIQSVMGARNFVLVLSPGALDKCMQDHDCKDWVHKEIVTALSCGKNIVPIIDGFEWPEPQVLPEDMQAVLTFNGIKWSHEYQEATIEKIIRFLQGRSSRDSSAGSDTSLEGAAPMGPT
The target of test [6] is Mitogen-activated protein kinase 7 (Homo sapiens) (UniProt Q13164). As to the kind of experiment: ERK5 transactivation activators in reporter cells, primary screen, cell-based, HTS (AID 1508626;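 active means luciferase signal above three times the same-plate solvent-only control wells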;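 further: luciferase driven by Gal4-ERK5 fusion binding five Gal4 sites before minimal TATA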). As to conditions: HeLa Gal4-ERK5 transactivation, 18 h, at 5 µM, stronger effect = higher value.
Chain of Mitogen-activated protein kinase 7 (Homo sapiens) (Q13164 whole entry, looked up, the tested form may be a part): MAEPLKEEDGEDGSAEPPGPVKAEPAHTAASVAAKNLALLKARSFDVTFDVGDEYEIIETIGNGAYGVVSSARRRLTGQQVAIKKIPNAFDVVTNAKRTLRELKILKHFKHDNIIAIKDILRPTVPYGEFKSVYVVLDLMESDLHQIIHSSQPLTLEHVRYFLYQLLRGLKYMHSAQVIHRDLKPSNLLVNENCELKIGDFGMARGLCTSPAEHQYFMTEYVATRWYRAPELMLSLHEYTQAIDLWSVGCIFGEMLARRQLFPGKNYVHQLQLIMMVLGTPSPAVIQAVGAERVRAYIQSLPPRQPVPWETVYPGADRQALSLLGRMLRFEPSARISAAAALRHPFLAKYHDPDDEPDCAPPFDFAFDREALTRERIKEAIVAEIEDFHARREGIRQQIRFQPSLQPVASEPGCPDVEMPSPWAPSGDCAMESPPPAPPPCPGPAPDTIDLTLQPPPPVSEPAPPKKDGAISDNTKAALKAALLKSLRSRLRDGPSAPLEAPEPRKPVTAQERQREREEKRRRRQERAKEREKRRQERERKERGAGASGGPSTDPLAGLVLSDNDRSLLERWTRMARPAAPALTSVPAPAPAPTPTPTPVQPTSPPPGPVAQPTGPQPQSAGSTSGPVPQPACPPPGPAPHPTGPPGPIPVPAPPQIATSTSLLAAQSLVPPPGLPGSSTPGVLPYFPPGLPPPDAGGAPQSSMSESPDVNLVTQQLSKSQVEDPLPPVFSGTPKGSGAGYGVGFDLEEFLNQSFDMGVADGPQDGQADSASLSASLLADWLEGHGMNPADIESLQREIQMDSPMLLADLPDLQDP
The test system of test [7] is Hepatitis C virus NS3 helicase. As to the kind of experiment: HCV NS3 helicase inhibitors, primary screen, biochemical, fluorescence polarization, LOPAC1280 library (AID 687035; in the data active means inhibition above about 37%). As to conditions: Purified HCV NS3 helicase, Cy5-dT15 ssDNA binding fluorescence polarization; stronger effect = higher value; concentration not given here.
Test [8] can be described thus: Cy5 fluorescence quenching or enhancement artefacts, artefact control for HCV NS3 helicase inhibitor project, biochemical, LOPAC1280 (AID 687037; call rule not given here). As to conditions: Cy5-DNA-NS3h complex fluorescence interference counterscreen. A general note: The purpose of a counterscreen is to sort out artefacts and off-target activity.
A short description of test [9]: phospholipid biosynthesis inhibitors in animal cells, primary screen, cell-based, LOPAC library, screen 4 (AID 1347384; call rule not given here). Conditions: phospholipid biosynthesis inhibition screen, at 10 µM.
A short description of test [10]: viability rescue of complex I mutant cybrids, primary screen, cell-based, galactose medium, ATP luminescence (AID 1645843;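 active means z-score of at least 1.8 in each of two replicates, scored against plate mean and spread of sample wells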;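 further: positive z means more ATP and so rescue of galactose-driven cybrid death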). Conditions: complex I mutant cybrid cells, 72 h, stronger effect = higher value.
The nature of test [11]: hESC survival regulators, cell-based (AID 493140; call rule not given here;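 further: cells exposed to compounds for four days before counting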). As to conditions: human embryonic stem cell survival screen; stronger effect = higher value.
Where [12] appears, read: measured here: epithelial PC-3E GFP cell survival.
[13] abbreviates: measured here: mesenchymal TEM4-18 mCherry cell survival.
The mark [14] stands for this setting: stronger effect = lower value, cell number ratio, induced over uninduced.
[15] abbreviates: measured here: relative caspase fold change +Dox/-Dox.
[16] abbreviates: measured here: total cells with miR-34 induction, stronger effect = lower value.
Where [17] appears, read: measured here: total cells without miR-34 induction.
Setting [18] is: MELAS cybrid survival, CellTiter-Glo 48 h, stronger effect = higher value.
The mark [19] stands for this setting: Rieske KO mouse fibroblast survival, CellTiter-Glo 72 h.

Where “and” joins values, the source holds several entries; their conditions need not be identical. Equal values may be shown once. Calls of active or inactive are those of the source.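 How the source made its calls, unless noted: active means compounds whose cell count with miR-34 switched on is under 0.7 times the count with it off; inactive means the rest.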

With `C[C@@H]1CC2C3CCC4=CC(=O)C=C[C@]4(C)[C@@]3(F)[C@@H](O)C[C@]2(C)[C@@]1(O)C(=O)CO` (some centres undefined), in test [1], the parasite load remaining is 152% (inactive) and 64.1% (inactive). The viability in test [1] was 77.2% and 87.1%. In [2], the red/green cell ratio (normalised) was 1.24 (inactive). Further, the normalised cell number in test [2] (setting [12]) turned out to be 1.34; in test [2] (setting [13]) it was 1.66. The fold change was 0.825 (inactive) in test [3] (setting [14]) and 2.2 in test [3] (setting [15]). Moreover, the cell count in test [3] (setting [16]) stood at 7310; in [3] (setting [17]) it was 8850.
For `O=C(O)[C@H]1/C(=C/CO)O[C@@H]2CC(=O)N21`, the parasite load remaining in [1] was 50.6% (inactive). The viability in test [1] was found to be 103%. For the same compound, the red/green cell ratio (normalised) in test [2] was 1.31 (inactive). For the same compound, the normalised cell number in test [2] (setting [12]) came to 0.86; in test [2] (setting [13]) it was 1.13. Also, the figures for the fold change in [3] (setting [14]) and in test [3] (setting [15]) were 0.901 (inactive) and 3.53, respectively. In addition, the cell count was 11900 in test [3] (setting [16]) and 13200 in test [3] (setting [17]). The results for the z-score in [4] (setting [18]) and in test [4] (setting [19]) were -0.304 (inactive) and -1.19, respectively. Moreover, the remaining NAD in [5] is 10 nM (inactive). Also, in [6], the luciferase signal is 76 AU (inactive).
For the compound `O=C(O)C1CCCNC1` (centres undefined), the parasite load remaining in test [1] is 89.7% (inactive). Besides, the viability in test [1] is 95.9%. In test [7], the inhibition was 0% (inactive). Moreover, in test [8], the fluorescence ratio (interference) was 0.9 (inactive). Also, the red/green cell ratio (normalised) in test [2] is 0.84 (inactive). Besides, the normalised cell number in [2] (setting [12]) turned out to be 1.28; in [2] (setting [13]), 1.08. Moreover, the fold change was 0.976 (inactive) and 0.953 (inactive) in test [3] (setting [14]); 1.22 and 0.942 in [3] (setting [15]). Moreover, the cell count is 9840 and 8650 in [3] (setting [16]); 10100 and 9080 in test [3] (setting [17]). In addition, in test [9], the call was inactive. Also, the z-score in [10] was 0.695 (inactive).
Take `CCNC1CN(CCCOC)S(=O)(=O)c2sc(S(N)(=O)=O)cc21` (centres undefined): the red/green cell ratio (normalised) in test [2] is 0.72 (inactive). Moreover, the results for the normalised cell number in [2] (setting [12]) and in test [2] (setting [13]) were 1.22 and 0.87, respectively. For the same compound, the fold change was 0.853 (inactive) in test [3] (setting [14]) and 0.647 in test [3] (setting [15]). Moreover, the cell count in [3] (setting [16]) is 8320; in test [3] (setting [17]) it was 9750. The results for the z-score in test [4] (setting [18]) and in test [4] (setting [19]) were -0.247 (inactive) and -0.152, respectively.
With `CCC(=O)OCC(=O)[C@@]1(OC(=O)CC)[C@H](C)CC2C3C([C@@H](O)C[C@@]21C)[C@@]1(C)C=CC(=O)C=C1C[C@H]3Cl` (some centres undefined), in test [2], the red/green cell ratio (normalised) is 1.28 (inactive). Also, the normalised cell number in test [2] (setting [12]) came out at 0.98; in test [2] (setting [13]), 1.25. Besides, the results for the fold change in [3] (setting [14]) and in [3] (setting [15]) were 0.884 (inactive) and 0.881, respectively. Besides, the cell count was 5210 in test [3] (setting [16]) and 5890 in test [3] (setting [17]).
Take `COc1cc([C@@H]2c3cc4c(cc3[C@H](O)C3COC(=O)[C@@H]32)OCO4)cc(OC)c1OC` (some centres undefined): in test [7], the inhibition was -3% (inactive). Also, the fluorescence ratio (interference) in test [8] is 1 (inactive). For the same compound, the red/green cell ratio (normalised) in [2] was 1.07 (inactive). Further, the values for the normalised cell number in test [2] (setting [12]) and in test [2] (setting [13]) were 0.17 and 0.18, respectively. Further, the fold change in [3] (setting [14]) is 0.98 (inactive); in [3] (setting [15]), 1.04. In addition, the cell count amounted to 1670 in test [3] (setting [16]) and 1710 in test [3] (setting [17]). The outcome in test [9] was inactive. Besides, the z-score in test [10] was -0.545 (inactive).
For `N[C@H]1CONC1=O`, in [11], the survival was 1.5 (inactive). The parasite load remaining in [1] is 74% (inactive). The viability in [1] turned out to be 71%. In addition, in test [7], the inhibition was 0% (inactive). In addition, in test [8], the fluorescence ratio (interference) is 1 (inactive). In addition, the red/green cell ratio (normalised) in [2] is 0.88 (inactive). Moreover, the normalised cell number turned out to be 1.18 in test [2] (setting [12]) and 1.03 in test [2] (setting [13]). The fold change in [3] (setting [14]) was 1.03 (inactive) and 0.935 (inactive) and 0.898 (inactive); in test [3] (setting [15]), 1.58 and 1.14 and 0.652. Also, the cell count is 10600 and 9010 and 9280 in test [3] (setting [16]); 10300 and 9640 in [3] (setting [17]). Moreover, in [9], the result was inactive. Besides, the z-score is -0.786 (inactive) in test [4] (setting [18]), -1.27 in [4] (setting [19]) and -0.18 (inactive) in test [10]. In addition, the remaining NAD in [5] is 10 nM (inactive).

What is called viability is a read-out of living cells in per cent, often relative to untreated cells. As a reminder, the inhibition is the drop in the measured response relative to a control, in per cent.
